Assay outcomes deposited in PubChem BioAssay by several laboratories.
Most compounds without a hit are left out; they make up all but 1.6% or so of the library.
Efflux pump inh = inhibitors of Candida antifungal efflux pumps expressed in yeast; hit rate 0.44% among 330,000; inhibition, % at 10 µM; S. cerevisiae Candida pump triplex, Nile Red efflux;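 active = plate passing quality check with inhibition over a set limit, or well fluorescence over plate mean plus 4 SD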;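 also: Nile Red retained in pooled yeast measured as flow cytometry median fluorescence; 0% = buffer negative control and 100% = Enniatin B positive control; higher means more Nile Red kept so more efflux inhibition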
GRK2 inh = human GRK2 inhibition via aptamer displacement; P25098; bead flow cytometry, FAM-aptamer displacement from GRK2; hit rate 0.59% among 330,000; inhibition of aptamer binding, % at 10 µM;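 active = inhibition of aptamer binding above 40%, roughly 3 SD of noise, on plates passing a quality check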;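 also: median bead fluorescence of bound FAM aptamer so fluorescent compounds give negative values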
ATG4B inh = blocks human ATG4B protease cleavage of LC3 substrate; Q9Y4P1; ATG4B cleavage of LC3-PLA2, NBD-HPC fluorescence, 1 h; inhibition, % at 8.33 µM; hit rate 0.51% among 340,000; in the data active = inhibition above about 40%
CR mimetic SO = yeast age-related superoxide inhibition as caloric restriction mimetic; S. cerevisiae aged cells, superoxide DHE fluorescence; active compounds read low; superoxide response (% of plate mean), % at 10 µM; hit rate 0.18% among 330,000; AID 2690;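 active = superoxide response under a set limit, about three screen SD below normal, cut at about 65% in these data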;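 also: yeast aged for seven days with compound at 30 °C before DHE staining; 100% = average MFI of all compound-treated wells on the plate with controls excluded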
ATG4B confirm = confirmation of human ATG4B inhibitors. ATG4B protease fluorescent substrate cleavage assay. inhibition, % at 8.33 µM. hit rate 92% among 320. shares compounds with ATG4B inh; in the data active = inhibition above about 39%
PLA2 ctr = inhibits human PLA2, flagging false ATG4B inhibitors; purified PLA2, NBD-C6-HPC fluorescence, 45 min; hit rate 66% among 1,600; shares compounds with ATG4B inh; inhibition, % at 8.33 µM; in the data active = inhibition above about 50%
Target sequence (P04054 whole entry, looked up): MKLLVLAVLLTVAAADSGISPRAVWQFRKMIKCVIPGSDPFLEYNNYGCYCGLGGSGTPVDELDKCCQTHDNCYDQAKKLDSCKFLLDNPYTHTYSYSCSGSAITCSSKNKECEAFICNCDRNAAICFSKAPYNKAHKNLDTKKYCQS
Starred values were filed as active, the others as inactive.

Screening C[C@H](NC(=O)c1ccc(C(C)(C)C)cc1)C(=O)N1CCOCC1 returned Efflux pump inh 0, GRK2 inh 1, ATG4B inh -1 and CR mimetic SO 114.
Screening Cc1nc2c(C(=O)NCc3ccccc3Cl)c[nH]n2c(=O)c1Cl returned Efflux pump inh 0, GRK2 inh 0, ATG4B inh 49*, CR mimetic SO 102, ATG4B confirm 62* and PLA2 ctr 46.
Cn1cc(Br)c(C(=O)Nc2sc3c(c2C(N)=O)CCCC3)n1 was read as Efflux pump inh 0, GRK2 inh 2, ATG4B inh -16 and CR mimetic SO 93.
For NC(=O)c1ccsc1NC(=O)COC(=O)COc1ccccc1F the results were Efflux pump inh 0, GRK2 inh 0, ATG4B inh 0 and CR mimetic SO 108.
`O=C(Nc1ccc(N2CCCCCC2)cc1)c1ccccc1Cl` gave Efflux pump inh 0, ATG4B inh 51*, CR mimetic SO 90 and PLA2 ctr 50.
Screening Cc1ccc(NS(=O)(=O)c2cc([N+](=O)[O-])ccc2NNC(=S)Nc2cccc(Cl)c2)c(C)c1 returned Efflux pump inh 0, GRK2 inh 1, ATG4B inh 88*, CR mimetic SO 96 and PLA2 ctr 101*.
`O=c1[nH]c(NNC(=S)NCc2ccccc2)nc2c1C1(CCCCC1)Cc1ccccc1-2` gave Efflux pump inh 0, GRK2 inh 4, ATG4B inh 72*, CR mimetic SO 106 and PLA2 ctr 79*.
For CCCc1nc(SCC(=O)N2c3ccccc3CC2C)c2c(C)c(C)sc2n1 (configuration not stated) the results were Efflux pump inh 0, GRK2 inh 6, ATG4B inh 69*, CR mimetic SO 94 and PLA2 ctr 81*.
`O=C(CCNC(=O)C1CCN(S(=O)(=O)c2ccccc2)CC1)NCc1cccc(C(F)(F)F)c1` gave Efflux pump inh 0, GRK2 inh 3, ATG4B inh -4 and CR mimetic SO 119.
For CC1CN(c2ccc(NC(=O)c3ccco3)cc2C(=O)O)CC(C)O1 (configuration not stated) the results were Efflux pump inh 0, GRK2 inh 2, ATG4B inh -3 and CR mimetic SO 101.
Screening Cc1ccc(-c2nnc(Nc3ccc(CC(N)=O)cc3)c3ccccc23)cc1S(=O)(=O)NCCO returned Efflux pump inh 0, GRK2 inh 6, ATG4B inh 84*, CR mimetic SO 91 and PLA2 ctr 87*.
For O=C1C=C(N2CCOCC2)c2ccccc2C1=O the results were Efflux pump inh 0, GRK2 inh 6, ATG4B inh 64*, CR mimetic SO 120, ATG4B confirm 53* and PLA2 ctr -19.
Screening Cc1nnc(N2CCCC(C(=O)NCc3cccc(F)c3)C2)c2nn(-c3ccccc3)c(C)c12 (configuration not stated) returned Efflux pump inh 0, GRK2 inh 0, ATG4B inh 50*, CR mimetic SO 89 and PLA2 ctr 37.
For Cc1cc(N/N=C/c2ccc(Cl)cc2Cl)nc(NCc2ccccc2)n1 the results were Efflux pump inh 0, GRK2 inh 1, ATG4B inh 85*, CR mimetic SO 102 and PLA2 ctr 88*.
`CCc1ccc(N(C(=O)CCC(=O)Nc2cc(C)on2)C(C(=O)NC(C)(C)C)c2ccc(OC)cc2)cc1` (configuration not stated) gave Efflux pump inh 0, GRK2 inh 1, ATG4B inh -3 and CR mimetic SO 112.
`Cc1cc(Nc2ccccc2)nc(NCc2ccccc2)n1` gave Efflux pump inh 0, GRK2 inh 0, ATG4B inh 6 and CR mimetic SO 78.
CN1CCN(C2=C(Cl)C(=O)c3ccccc3C2=O)CC1 was read as ATG4B inh 73*, ATG4B confirm 30 and PLA2 ctr -16.
`C=CCSC1=N/C(=C\c2cc(OCC)c(OC(C)=O)c([N+](=O)[O-])c2)C(=O)S1` gave Efflux pump inh 0, GRK2 inh 12, ATG4B inh 89*, CR mimetic SO 117 and PLA2 ctr 94*.
Screening CCc1ccccc1NC(=O)c1ccc(NCCc2ccccc2)c([N+](=O)[O-])c1 returned Efflux pump inh -3, GRK2 inh 2, ATG4B inh 42*, CR mimetic SO 106 and PLA2 ctr 35.
